This is an account of results in PubChem BioAssay (NCATS).

The nature of assay [1]: qHTS for Activators of Parkin Expression: LOPAC Validation Assay (FLuc Reporter) (AID 720573;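 note: 0% = DMSO and 100% = positive control compounds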). The method in brief: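 FLuc signal from Parkin-promoter coincidence reporter neuronal cells, normalized to DMSO and positive control (100%). Cells (1,500/well) pre-incubated 24 h, then exposed to LOPAC compounds in 7-point dose response for 24 h at 37 C, 5% CO2.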
Background: In qHTS, concentration-response curves come from the screen itself.

Assay [2] concerns the target T1, Hexokinase-4 (Homo sapiens) + Glucokinase regulatory protein (Homo sapiens) (UniProt P35557+Q14397). The experiment in a line: qHTS assay for inhibitors of recombinant human GCK-GKRP interaction: Diaphorase-coupled assay (AID 743205). The method in brief:
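A kinetic fluorescence read (Ex 525/Em 590 nm, every minute for 30 minutes) tracked resorufin from a G6PDH-diaphorase coupled GCK reaction. It contained 10 nM GST-GCK, 10 nM FLAG-GKRP, 5 mM glucose, 0.4 mM ATP in Hepes pH 7.6. Normalized to with/without-enzyme DMSO controls.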

Assay [3] has as its target T1, Hexokinase-4 (Homo sapiens) + Glucokinase regulatory protein (Homo sapiens). The experiment in a line: qHTS assay for inhibitors of recombinant human GCK-GKRP interaction: ADP-Glo assay (AID 743206).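 Note: plate controls were DMSO plus enzyme for no effect and no enzyme for full effect.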 The method in brief: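 GST-GCK and FLAG-GKRP (15 nM each in the dispensed mix, with 2 uM S6P) react with 0.4 mM ATP and 5 mM glucose (final) in Hepes pH 7.6 for 60 min at room temperature. ADP is measured by ADP-Glo luminescence.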

The target is the same in assay [4]. The assay is described as follows: qHTS assay for inhibitors of recombinant human GCK-GKRP interaction: HTRF assay (AID 743207).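 Note: 0% = DMSO with GCK present and -100% = DMSO wells lacking GCK.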 Put shortly:
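After 60 min equilibration at room temperature with anti-FLAG XL665 and anti-GST antibodies, FRET ratio (665/615 nm, excitation 320 nm) was read. Proteins: GST-GCK and FLAG-GKRP, each 5 nM, plus 2 uM S6P, pH 7.1 buffer; GCK-free wells define minimum signal.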

A short description of assay [5]: qHTS Assay for Identifying Gametocytocidal Compounds (AID 743244).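 For max response: % is set by controls: 0 for no effect and ±100 for the full control effect; actives lower the fluorescent signal which means gametocytes are killed.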 Note: potency is the fitted concentration of half-maximal effect. The following applies: P. falciparum 3D7 stage III-V gametocytes, alamarBlue, 72 h; max response: stronger effect = lower value. The method in brief: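 P. falciparum 3D7 stage III–V gametocytes (20,000 cells/well) were exposed to compounds for 72 h at 37 °C, 5% CO2. AlamarBlue was then added for 24 h; decreased resorufin fluorescence (Ex 525/Em 598 nm) indicated loss of viability.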

Assay [6] in a line: qHTS assay for measurement of the activity of small molecule inhibitors on Zika virus induced Caspase-3 activity in human iPSC derived neural progenitor cells (hNPCs) (AID 1224857). Note: % of control where 0% means no effect; nearly all actives have a fitted effect of over 65% in size. Put shortly:
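hNPCs seeded 350 cells/well, cultured 16–20 h; compounds added 1 h before ZIKV (2 FFU/cell), 37 C 6 h. Caspase-Glo 3/7 luminescence after 30 min RT; % inhibition from induction scaled to uninfected (0%) and infected (100%) wells.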

A short description of assay [7]: qHTS assay for measurement of the activity of small molecule inhibitors on Zika virus induced Caspase-3 activity in human astrocytoma cells (AID 1224859).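 Note: plate controls were ZIKV-infected untreated cells for no effect and uninfected cells for full effect.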 Put shortly:
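Luminescence read-out (Caspase-Glo 3/7, 30 min RT) of caspase activity in SNB-19 cells infected 6 h with ZIKV, 2 FFU/cell, after 1 h compound pretreatment; % inhibition from induction normalised to uninfected (0%) and infected (100%) wells.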

A short description of assay [8]: qHTS profiling of the MIPE4 collection as inhibitors of Plasmodium falciparum (DD2) proliferation (AID 743345; call rule not given here). Conditions: P. falciparum Dd2 in erythrocytes, SYBR Green DNA, 72 h; at 28.5 µM (top of the series). Put shortly:
(§1)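 Erythrocytes infected with P. falciparum (0.3% parasitemia, 2.5% hematocrit) incubated with compounds 72 h at 37 C, 5% CO2. Lysis with saponin/Triton buffer containing SYBR Green I, overnight at room temperature in the dark; DNA fluorescence (485/535 nm) normalised to 0.29 uM artemisinin and DMSO.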

Assay [9] is described as follows: qHTS profiling of the MIPE4 collection as inhibitors of Plasmodium falciparum (HB3) proliferation (AID 743347; call rule not given here;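 note: plate controls were DMSO vehicle wells for no effect and artemisinin wells for full effect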). Conditions: P. falciparum HB3 in erythrocytes, SYBR Green DNA, 72 h; at 28.5 µM (top of the series). The method in brief: as §1
Assay [10] in a line: qHTS assay for small molecule agonists of the antioxidant response element (ARE) signaling pathway measured by Nrf2-dependant transcriptional activity - cell viability counter screen (AID 720653; active = well fitted curve in the direction sought with a large enough effect in the repeat runs; an effect the other way counts as inactive or inconclusive; note: % is set by controls: 0 for no effect and ±100 for the full control effect). Conditions: ARE-bla HepG2 viability, CellTiter-Glo ATP luminescence, 16 h; max response: stronger effect = lower value. Put shortly:
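ARE-bla HepG2 cells (2,000/well) rested 5 hrs at 37C/5% CO2, then exposed to compounds in DMSO for 16 hrs. Viability was read in the same wells as intracellular ATP by luminescence, 30 min at room temperature after reagent addition.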

Assay [11] can be described thus: qHTS assay for cell viability of HEK293 cells (AID 743288). Note: % is set by controls: 0 for no effect and ±100 for the full control effect; nearly all actives have a fitted effect of over 50% in size. The following applies: ATP luminescence (CellTiter-Glo), 18 h; max response: stronger effect = lower value. Put shortly:
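Total intracellular ATP, measured with a luciferase-coupled reagent, indicates the number of viable HEK293 cells. Exposure to test chemicals lasts 18 h at 37 C in 1,536-well format at 2,000 cells/well.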

A short description of assay [12]: qHTS assay for cell viability of the p53RE-bla HCT-116 cell line (AID 743292). Note: % is set by controls: 0 for no effect and ±100 for the full control effect; nearly all actives have a fitted effect of over 55% in size. The method in brief: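 HCT-116 p53RE-bla cells seeded 4,000/well; 5 h at 37 C; compound (DMSO) added; 16 h at 37 C; CellTiter-Glo added, 30 min RT; luminescence read.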

Records with an inconclusive call do not appear. Active and inactive are the calls of the source. Unless noted, calls come from the whole dose curve; as a rule, active = well fitted curve in the direction sought with a large enough effect; inconclusive = small, poorly fitted or top-dose-only effect, or another doubt; inactive = no such curve, though single readings can be large; an effect the other way counts as inactive or inconclusive.

T1 sequence (P35557 whole entry, looked up): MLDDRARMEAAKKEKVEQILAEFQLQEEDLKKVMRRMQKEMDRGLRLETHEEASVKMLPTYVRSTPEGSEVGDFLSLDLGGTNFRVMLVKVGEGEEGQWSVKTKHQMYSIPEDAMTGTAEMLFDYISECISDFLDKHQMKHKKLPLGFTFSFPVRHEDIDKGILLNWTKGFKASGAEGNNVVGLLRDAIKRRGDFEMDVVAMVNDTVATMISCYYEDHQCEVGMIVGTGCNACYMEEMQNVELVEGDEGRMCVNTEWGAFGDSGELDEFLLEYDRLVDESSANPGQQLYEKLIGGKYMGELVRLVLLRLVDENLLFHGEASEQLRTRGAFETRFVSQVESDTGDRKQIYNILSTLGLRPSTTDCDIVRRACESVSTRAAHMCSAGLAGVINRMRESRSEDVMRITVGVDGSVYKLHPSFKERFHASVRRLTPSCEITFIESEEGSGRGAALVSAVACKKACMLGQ
T1 sequence (Q14397 whole entry, looked up): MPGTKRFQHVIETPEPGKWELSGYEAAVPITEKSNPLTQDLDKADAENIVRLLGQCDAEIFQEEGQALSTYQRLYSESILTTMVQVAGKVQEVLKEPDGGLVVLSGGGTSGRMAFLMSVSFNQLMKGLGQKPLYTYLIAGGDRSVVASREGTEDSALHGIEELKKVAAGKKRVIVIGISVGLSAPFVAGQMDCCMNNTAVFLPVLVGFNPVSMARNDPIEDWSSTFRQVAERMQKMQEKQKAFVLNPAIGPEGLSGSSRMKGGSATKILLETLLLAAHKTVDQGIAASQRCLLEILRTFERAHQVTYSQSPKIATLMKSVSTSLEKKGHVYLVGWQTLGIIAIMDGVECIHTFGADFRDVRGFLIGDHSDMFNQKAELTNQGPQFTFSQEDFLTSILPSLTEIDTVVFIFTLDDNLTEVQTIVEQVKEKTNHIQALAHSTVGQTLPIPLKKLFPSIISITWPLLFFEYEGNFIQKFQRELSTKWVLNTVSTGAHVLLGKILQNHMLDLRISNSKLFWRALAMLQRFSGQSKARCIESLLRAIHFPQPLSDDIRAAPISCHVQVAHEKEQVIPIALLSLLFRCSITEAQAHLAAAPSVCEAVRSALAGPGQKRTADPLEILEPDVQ

As for `Ic1ccccc1CNC1C2CCN(CC2)C1C(c1ccccc1)c1ccccc1` (stereo not drawn), the result in assay [1], in [3], in [4] and in [7] was inactive. Also, the Potency result in assay [2] and in assay [6] was “inactive” throughout. Moreover, the Potency in [5] was 1.78 µM (active).
For `COc1ccc(OC)c(C(O)C(C)N)c1` (stereo not drawn), the result in assay [1], in [3], in assay [4] and in [7] was inactive. Moreover, the Potency result in assay [2] and in assay [6] was “inactive” in each case. The max response in assay [5] was 11.7% (inactive).
Consider `COc1ccc2c(c1)C13CCCCC1C(C2)N(C)CC3` (stereo not drawn), for which the outcome in assay [1], in assay [3], in [4] and in [7] was inactive. For the same molecule, the Potency entry in [2] and in assay [6] was “inactive” each time. Moreover, the max response in assay [5] is 9.94% (inactive).
For the molecule `NC(=O)CI`, the result in assay [1], in assay [3], in [4] and in assay [7] was inactive. The Potency entry in [2] and in [6] was “inactive” each time. In addition, the max response in [5] was 8.04% (inactive).
In the case of `CN(C(=O)Cc1ccc(Cl)c(Cl)c1)C(CN1CCCC1)c1cccc(OCC(=O)O)c1` (stereo not drawn), the molecule was called inactive in assay [1], in assay [3], in [4] and in assay [7]. Besides, the Potency entry in [2] and in assay [6] was “inactive” in each case. In assay [5], the max response is 13% (inactive).
Take `NC(=O)c1cc(N2CC2)c([N+](=O)[O-])cc1[N+](=O)[O-]`: the outcome in assay [1], in assay [3], in [4] and in [7] was inactive. The Potency entry in [2] and in assay [6] was “inactive” each time. For the same molecule, the max response in [5] is 5.78% (inactive).
Take `CC12NC(Cc3ccccc31)c1ccccc12` (stereo not drawn): the Potency result in assay [2] and in assay [6] was “inactive” in each case. In addition, the outcome in [3], in assay [4] and in [7] was inactive.
`O=[N+]([O-])/C=C/c1ccc2c(c1)OCO2`: the molecule was classed as inactive in assay [1], in [3], in assay [4] and in assay [7]. Besides, the Potency entry in [2] and in [6] was “inactive” throughout. Further, the Potency in assay [5] is 1.58 µM (active).
Turning to `C[C@H](Cc1ccc2c(c1)OC(C(=O)O)(C(=O)O)O2)NC[C@H](O)c1cccc(Cl)c1`, the molecule was called inactive in assay [1], in assay [3], in assay [4] and in assay [7]. Besides, the Potency entry in [2] and in assay [6] was “inactive” in each case. The max response in assay [5] is 13.1% (inactive).
For the molecule `CCCN1CCC[C@@H](c2cccc(O)c2)C1`, the molecule was classed as inactive in assay [1], in assay [3], in [4] and in assay [7]. Moreover, the Potency result in assay [2] and in [6] was “inactive” each time. For the same molecule, the max response in assay [5] was 21.7% (inactive).
In the case of `NC(Cc1cc(O)c(O)cc1O)C(=O)O` (stereo not drawn), the outcome in assay [1], in assay [3] and in assay [7] was inactive. The Potency entry in assay [2] and in assay [6] was “inactive” throughout. The max response in assay [5] was 2.05% (inactive).
Consider `CCCN(CCC)C1CCc2cccc(O)c2C1` (stereo not drawn), for which the call in assay [1], in [3], in [4] and in [7] was inactive. In addition, the Potency result in assay [2] and in [6] was “inactive” each time. Besides, the max response in [5] was 13.2% (inactive).
Take `CO[C@H]1CC=C2CCN3CCC4=C(CC(=O)OC4)[C@]23C1`: the result in assay [1], in assay [3], in [4] and in [7] was inactive. The Potency entry in assay [2] and in assay [6] was “inactive” throughout. Also, the max response in assay [5] was -3.4% (inactive).
For the molecule `NC(N)=Nc1ccc2[nH]c3c(c2c1)C[C@@]1(O)[C@H]2Cc4ccc(O)c5c4[C@@]1(CCN2CC1CC1)[C@H]3O5`, the result in assay [1], in assay [3], in assay [4] and in assay [7] was inactive. The Potency entry in assay [2] was “inactive”.
For the molecule `C[N+]1(C)[C@@H]2CC(OC(=O)[C@H](CO)c3ccccc3)C[C@H]1[C@H]1O[C@@H]12` (stereo partly drawn), the parasite growth remaining, % of DMSO control (lower = more inhibition) in assay [8] came out at 91.7%. Also, the growth, % of control in [9] was found to be 86.8%. The Potency result in assay [6] is “inactive”.
As for `Cc1sc2ccccc2c1CC1=NCCN1`, the molecule was called inactive in assay [1], in assay [3], in [4] and in assay [7]. In addition, the Potency result in assay [2] was “inactive”. Moreover, the max response in assay [5] is 25.3% (inactive).
In the case of `CC(C)(O)[C@@H]1C2OC(=O)[C@@H]1[C@]1(O)C[C@H]3O[C@]34C(=O)O[C@H]2[C@]14C` (tested in a mixture with another compound), the molecule was classed as inactive in [1], in [3], in [4] and in [7]. In [2], the Potency result is “inactive”.
Regarding `COc1ccc2c(c1)[C@@]13CCCC[C@H]1[C@@H](C2)NCC3`, the result in assay [1], in assay [3], in assay [4] and in [7] was inactive. Also, the Potency result in assay [2] is “inactive”.
Regarding `O=C(O)c1cc[c]([Hg][Cl])cc1`, the call in [1], in [3], in assay [4] and in assay [7] was inactive. For the same molecule, the values for the max response in assay [10], in [5] and in [11] were 8.27% (inactive), 33.9% (inactive) and -11.9% (inactive), respectively. Moreover, the Potency entry in assay [2] and in assay [12] was “inactive” throughout.
Turning to `CC(N)c1cccc(Cl)c1Cl` (stereo not drawn), the outcome in assay [1], in [3], in [4] and in [7] was inactive. Also, the Potency entry in assay [2] was “inactive”.
`CCn1cnc2c(Nc3cccc(Cl)c3)nc(N[C@@H]3CCCC[C@@H]3N)nc21`: the outcome in assay [1], in assay [3], in assay [4] and in assay [7] was inactive. For the same molecule, the Potency entry in assay [2] is “inactive”.
Regarding `C=CCN1CCc2cccc3c2[C@H]1Cc1ccc(O)c(O)c1-3`, the molecule was classed as inactive in [1], in assay [3], in assay [4] and in assay [7]. Further, in assay [2], the Potency result is “inactive”.
Take `CC(=O)OCC1=C(C(=O)O)N2C(=O)[C@@H](NC(=O)CCC[C@@H](N)C(=O)O)[C@H]2SC1`: the result in assay [1], in assay [3], in assay [4] and in assay [7] was inactive. The Potency entry in [2] is “inactive”.
Regarding `CC(C)(C)c1cc(C=C(C#N)C#N)cc(C(C)(C)C)c1O`, the call in assay [1], in [3], in assay [4] and in assay [7] was inactive. The Potency entry in [2] was “inactive”.
With `CCCN(CCC)CCc1c[nH]c2ccc(C(N)=O)cc12`, the outcome in assay [1], in [3], in assay [4] and in assay [7] was inactive. In addition, the Potency result in assay [2] was “inactive”. Besides, in assay [5], the max response is -3.58% (inactive).
In the case of `COc1ccc2c(c1)c(CCN1CCOCC1)c(C)n2C(=O)c1cccc(Cl)c1Cl`, the call in assay [1], in [3], in assay [4] and in assay [7] was inactive. Besides, in assay [2], the Potency result was “inactive”. In addition, the max response in assay [5] was 23.8% (inactive).
Turning to `CCN1C[C@@]2(COC)C3[C@@H](OC)C4[C@@H]1C3([C@@H]1C[C@]3(O)[C@H](OC(=O)c5ccccc5)[C@@H]1[C@]4(OC(C)=O)[C@@H](O)[C@@H]3OC)[C@H](OC)C[C@H]2O`, the result in [1], in [3], in assay [4] and in assay [7] was inactive. Moreover, the Potency entry in assay [2] was “inactive”.
As for `CCCN(CCC)CCc1ccc(O)c(O)c1`, the outcome in [1], in assay [3], in assay [4] and in [7] was inactive. For the same molecule, the Potency entry in assay [2] was “inactive”.
